Laboratory results: PubChem BioAssay (NCATS)
Records with an inconclusive call do not appear. Activity calls are given as the source filed them. Calls follow the shape of the dose curve; as a rule, active = well fitted curve in the direction sought with a large enough effect; inconclusive = small, poorly fitted or top-dose-only effect, or another doubt; inactive = no such curve, though single readings can be large; an effect the other way counts as inactive or inconclusive.

Assay: qHTS of pediatric cancer cell lines to identify multiple opportunities for drug repurposing: Confirmatory screen for DAOY cells (AID 1347114); also: nearly all actives have a fitted effect of over 65% in size; as to activity change, negative = cytotoxic: % is scaled to controls: 0 for no effect and ±100 for the full control effect
Conditions: DAOY medulloblastoma cells viability, cytotoxicity qHTS; series mostly up to 45.9 µM; activity change, negative = cytotoxic: at the top concentration
In short: (§1)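 Viability measured as metabolically active cells via CellTiter-Glo luminescence following 48 hours of compound exposure, 11-point dilutions in confirmatory testing. 500-1,000 cells/well plated 5 hours before dosing; controls were DMSO and 2.3 µM bortezomib.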
Potency is read from the fitted curve at half-maximal effect.

Row | Compound | activity change, negative = cytotoxic | Potency
1 | C[C@]12CC[C@@H]3c4ccc(O)cc4C[C@@H](CCCCCCCCCS(=O)CCCC(F)(F)C(F)(F)F)[C@H]3[C@@H]1CC[C@@H]2O (stereo partly specified) | -25.9% (inactive) | 
2 | C[n+]1cc2c3c(ccc2c2ccc4cc5c(cc4c21)OCO5)OCO3 |  | 2.29 µM (active)
3 | CN/C(=C\[N+](=O)[O-])NCCSCc1ccc(CN(C)C)o1 | -3.71% (inactive) | 
4 | C[C@]12C=CC(=O)C=C1CC[C@H]1[C@@H]3C[C@@H](O)[C@](O)(C(=O)CO)[C@@]3(C)C[C@H](O)[C@@]12F | -1.58% (inactive) | 

Assay: qHTS of pediatric cancer cell lines to identify multiple opportunities for drug repurposing: Confirmatory screen for NB-EBc1 cells (AID 1347115);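 also: cells exposed to compound for 48 h before the viability read; nearly all actives have a fitted effect of over 45% in size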; as to activity change, negative = cytotoxic: % is scaled to controls: 0 for no effect and ±100 for the full control effect
Conditions: NB-EBc1 neuroblastoma cells, viability (cytotoxicity); series mostly up to 45.9 µM; activity change, negative = cytotoxic: at the top concentration
From the text: Drug repurposing or repositioning has been offered as a strategy for drug development in oncology programs. This approach has special potential for childhood cancers and other rare or orphan diseases, where the expected return on new drug development has been a disincentive to pharmaceuticals.
In this project we exploit the poly-pharmacology of drugs to discover new indications via phenotypic screening of a panel of 19 well-characterized cell lines derived from solid tumors seen in children and adolescents. The goal is to identify approved drugs with previously unrecognized anticancer properties that has the potential to reveal new mechanisms and biological processes involved in carcinogenesis or drug resistance. We employed a titration-based paradigm (quantitative high-throughput screening or qHTS), where all compounds were tested at multiple concentrations for their effect on cell viability. Concentration-response curves (CRCs) were derived directly from the primary screen, and both potency and efficacy values were used to identify compounds with robust bioactivity profiles. We screened the NIH Chemical Genomics Center (NCGC) Pharmaceutical Collection (NPC) and Mechanism Interrogation Plate (MIPE) small molecule collections of approved and investigational compounds against these cell lines; and measured metabolically active cells after 48 hours of compound treatment as a proxy for cell viability.
Assay Submitter: Nathalia J. Martinez, National Center for Advancing Translational Sciences, National Institutes of Health, Rockville, MD, USA; email: natalia.martinez@nih.gov
[1] Shen, M et al. Quantitative high-throughput phenotypic screening of pediatric cancer cell lines identifies multiple opportunities for drug repurposing. Oncotarget 2017 Dec 19;9(4):4758-4772. PMID 29435139.
The cells were obtained from University of North Carolina (UNC), Pediatric Preclinical Testing Program (PPT), and Coriell Institute (CI).
qHTS cell viability assay:
Cells were assayed in growth media at a density of 500-1,000 cells/well. Five microliters of cells were dispensed into 1,536-well, white, solid-bottom, TC-treated plates (Greiner Bio One) using a multidrop dispenser and incubated at 37 degrees C, 5% CO2, under a humidified atmosphere for 5 hours. Twenty-three nanoliters of compounds and controls (neutral control DMSO or positive control bortezomib at final concentration of 2.3 µM) were subsequently transferred by Kalypsys pintool. For primary screens, the MIPE collection was tested at 11-point dilutions (final concentrations range from 0.78 nM to 46 µM) and the NPC collection at 8-point dilutions (final concentrations range from 0.59 nM to 46 µM). Compounds tested in follow-up screens were assayed at 11-point dilutions. Cells were incubated for 48 hours, followed by addition of 3 µL of CellTiter-Glo (Promega). After a 15 min incubation at room temperature, samples were analyzed for luminescence intensity using a ViewLux High-throughput CCD imager equipped with clear filters.

Row | Compound | activity change, negative = cytotoxic | Potency
5 | C[C@]12CC[C@@H]3c4ccc(O)cc4C[C@@H](CCCCCCCCCS(=O)CCCC(F)(F)C(F)(F)F)[C@H]3[C@@H]1CC[C@@H]2O (stereo partly specified) | -7.47% (inactive) | 
6 | NCCCNCCSP(=O)(O)O | 10.1% [at 9.58 µM] (inactive) | 
7 | C[n+]1cc2c3c(ccc2c2ccc4cc5c(cc4c21)OCO5)OCO3 |  | 3.23 µM (active)
8 | CN1C[C@H](C(=O)N[C@]2(C)O[C@@]3(O)[C@@H]4CCCN4C(=O)[C@H](Cc4ccccc4)N3C2=O)C[C@@H]2c3cccc4[nH]cc(c34)C[C@H]21 | -7.25% (inactive) | 
9 | C[C@]12C=CC(=O)C=C1CC[C@H]1[C@@H]3C[C@@H](O)[C@](O)(C(=O)CO)[C@@]3(C)C[C@H](O)[C@@]12F | -39.3% (inactive) | 

Assay: qHTS of pediatric cancer cell lines to identify multiple opportunities for drug repurposing: Confirmatory screen for SJ-GBM2 cells (AID 1347116); also: nearly all actives have a fitted effect of over 60% in size;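 as to activity change, negative = cytotoxic: plate controls were DMSO for no effect and bortezomib for full effect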
Conditions: SJ-GBM2 glioblastoma cells, viability; series mostly up to 45.9 µM; activity change, negative = cytotoxic: at the top concentration
In short: as §1

Row | Compound | activity change, negative = cytotoxic | Potency
10 | C[C@]12CC[C@@H]3c4ccc(O)cc4C[C@@H](CCCCCCCCCS(=O)CCCC(F)(F)C(F)(F)F)[C@H]3[C@@H]1CC[C@@H]2O (stereo partly specified) | -1.13% (inactive) | 
11 | NCCCNCCSP(=O)(O)O |  | 0.215 µM (active)
12 | C[n+]1cc2c3c(ccc2c2ccc4cc5c(cc4c21)OCO5)OCO3 |  | 3.62 µM (active)
13 | Nc1nc(N)c2nc(-c3ccccc3)c(N)nc2n1 |  | 9.27 µM (active)
14 | CN/C(=C\[N+](=O)[O-])NCCSCc1ccc(CN(C)C)o1 | 11.3% (inactive) | 

Assay: qHTS of pediatric cancer cell lines to identify multiple opportunities for drug repurposing: Confirmatory screen for BT-37 cells (AID 1347117); also: nearly all actives have a fitted effect of over 55% in size;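 as to activity change, negative = cytotoxic: plate controls were DMSO for no effect and bortezomib for full effect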
Conditions: BT-37 pediatric cancer cells, viability; series mostly up to 45.9 µM; activity change, negative = cytotoxic: at the top concentration
In short: (§2)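 Viability after 48 h compound treatment at 37C, 500-1,000 cells/well, read as ATP luminescence with CellTiter-Glo. Primary screens used 11-point (MIPE, 0.78 nM-46 µM) or 8-point (NPC, 0.59 nM-46 µM) final concentrations; follow-up screens used 11-point dilutions.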

Row | Compound | activity change, negative = cytotoxic | Potency
15 | C[C@]12CC[C@@H]3c4ccc(O)cc4C[C@@H](CCCCCCCCCS(=O)CCCC(F)(F)C(F)(F)F)[C@H]3[C@@H]1CC[C@@H]2O (stereo partly specified) | -15.7% (inactive) | 
16 | NCCCNCCSP(=O)(O)O | 0.812% [at 9.58 µM] (inactive) | 
17 | C[n+]1cc2c3c(ccc2c2ccc4cc5c(cc4c21)OCO5)OCO3 |  | 1.44 µM (active)
18 | CN1C[C@H](C(=O)N[C@]2(C)O[C@@]3(O)[C@@H]4CCCN4C(=O)[C@H](Cc4ccccc4)N3C2=O)C[C@@H]2c3cccc4[nH]cc(c34)C[C@H]21 | -27.9% (inactive) | 
19 | CN/C(=C\[N+](=O)[O-])NCCSCc1ccc(CN(C)C)o1 | 1.85% (inactive) | 
20 | C[C@]12C=CC(=O)C=C1CC[C@H]1[C@@H]3C[C@@H](O)[C@](O)(C(=O)CO)[C@@]3(C)C[C@H](O)[C@@]12F |  | 9.27 µM (active)

Assay: qHTS of pediatric cancer cell lines to identify multiple opportunities for drug repurposing: Confirmatory screen for TC32 cells (AID 1347118);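 also: cells exposed to compound for 48 h before the read; nearly all actives have a fitted effect of over 65% in size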
Conditions: TC32 Ewing sarcoma cells viability qHTS
In short: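 qHTS, TC32, 48 h drug treatment, CellTiter-Glo luminescence as a proxy for metabolically active cells; primary top concentration 46 µM (MIPE 11-pt, NPC 8-pt); confirmatory 11-pt.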

Row | Compound | Potency
21 | C[C@]12CC[C@@H]3c4ccc(O)cc4C[C@@H](CCCCCCCCCS(=O)CCCC(F)(F)C(F)(F)F)[C@H]3[C@@H]1CC[C@@H]2O (stereo partly specified) | 8.27 µM (active)
22 | C[n+]1cc2c3c(ccc2c2ccc4cc5c(cc4c21)OCO5)OCO3 | 1.15 µM (active)
23 | Nc1nc(N)c2nc(-c3ccccc3)c(N)nc2n1 | 3.69 µM (active)
24 | CN/C(=C\[N+](=O)[O-])NCCSCc1ccc(CN(C)C)o1 | 10.4 µM (active)
25 | C[C@]12C=CC(=O)C=C1CC[C@H]1[C@@H]3C[C@@H](O)[C@](O)(C(=O)CO)[C@@]3(C)C[C@H](O)[C@@]12F | 6.57 µM (active)

Assay: qHTS of pediatric cancer cell lines to identify multiple opportunities for drug repurposing: Confirmatory screen for MG 63 (6-TG R) cells (AID 1347119); also: nearly all actives have a fitted effect of over 55% in size;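 as to activity change, negative = cytotoxicity: plate controls were DMSO neutral control for no effect and bortezomib for full effect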
Conditions: MG-63 (6-TG resistant) osteosarcoma viability; series mostly up to 45.9 µM; activity change, negative = cytotoxicity: at the top concentration
In short: as §2

Row | Compound | activity change, negative = cytotoxicity | Potency
26 | NCCCNCCSP(=O)(O)O | 6.09% [at 9.58 µM] (inactive) | 
27 | C[n+]1cc2c3c(ccc2c2ccc4cc5c(cc4c21)OCO5)OCO3 |  | 1.62 µM (active)
28 | CN1C[C@H](C(=O)N[C@]2(C)O[C@@]3(O)[C@@H]4CCCN4C(=O)[C@H](Cc4ccccc4)N3C2=O)C[C@@H]2c3cccc4[nH]cc(c34)C[C@H]21 | -13.6% (inactive) | 
29 | CN/C(=C\[N+](=O)[O-])NCCSCc1ccc(CN(C)C)o1 | 10.3% (inactive) | 

Assay: qHTS of pediatric cancer cell lines to identify multiple opportunities for drug repurposing: Confirmatory screen for control Hh wild type fibroblast cells (AID 1347121); also: nearly all actives have a fitted effect of over 70% in size;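 as to activity, negative = cytotoxic: plate controls were DMSO for no effect and bortezomib for full effect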
Conditions: viability qHTS; series mostly up to 45.9 µM; activity, negative = cytotoxic: at the top concentration
In short: as §2

Row | Compound | activity, negative = cytotoxic | Potency
30 | NCCCNCCSP(=O)(O)O | 0.865% [at 9.58 µM] (inactive) | 
31 | C[n+]1cc2c3c(ccc2c2ccc4cc5c(cc4c21)OCO5)OCO3 |  | 4.56 µM (active)
32 | CN1C[C@H](C(=O)N[C@]2(C)O[C@@]3(O)[C@@H]4CCCN4C(=O)[C@H](Cc4ccccc4)N3C2=O)C[C@@H]2c3cccc4[nH]cc(c34)C[C@H]21 | -1.37% (inactive) | 
33 | Nc1nc(N)c2nc(-c3ccccc3)c(N)nc2n1 | 11.7% (inactive) | 

Assay: qHTS of pediatric cancer cell lines to identify multiple opportunities for drug repurposing: Confirmatory screen for U-2 OS cells (AID 1347122); also: nearly all actives have a fitted effect of over 65% in size;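 as to activity change, negative = cytotoxicity: plate controls were DMSO for no effect and bortezomib for full effect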
Conditions: U-2 OS osteosarcoma cell viability; series mostly up to 45.9 µM; activity change, negative = cytotoxicity: at the top concentration
In short: as §2

Row | Compound | Potency | outcome | activity change, negative = cytotoxicity
34 | C[n+]1cc2c3c(ccc2c2ccc4cc5c(cc4c21)OCO5)OCO3 | 1.44 µM (active) |  | 
35 | CN1C[C@H](C(=O)N[C@]2(C)O[C@@]3(O)[C@@H]4CCCN4C(=O)[C@H](Cc4ccccc4)N3C2=O)C[C@@H]2c3cccc4[nH]cc(c34)C[C@H]21 |  | inactive | 
36 | CN/C(=C\[N+](=O)[O-])NCCSCc1ccc(CN(C)C)o1 |  |  | 15.8% (inactive)

Assay: qHTS of pediatric cancer cell lines to identify multiple opportunities for drug repurposing: Confirmatory screen for Rh41 cells (AID 1347123);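 also: 48 h compound exposure; nearly all actives have a fitted effect of over 60% in size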
Conditions: Rh41 rhabdomyosarcoma cells, viability/cytotoxicity qHTS; series mostly up to 45.9 µM; activity change, negative = cytotoxic: at the top concentration
In short: as §2

Row | Compound | Potency | activity change, negative = cytotoxic
37 | C[C@]12CC[C@@H]3c4ccc(O)cc4C[C@@H](CCCCCCCCCS(=O)CCCC(F)(F)C(F)(F)F)[C@H]3[C@@H]1CC[C@@H]2O (stereo partly specified) | 8.27 µM (active) | 
38 | C[n+]1cc2c3c(ccc2c2ccc4cc5c(cc4c21)OCO5)OCO3 | 2.29 µM (active) | 
39 | CN1C[C@H](C(=O)N[C@]2(C)O[C@@]3(O)[C@@H]4CCCN4C(=O)[C@H](Cc4ccccc4)N3C2=O)C[C@@H]2c3cccc4[nH]cc(c34)C[C@H]21 | 3.29 µM (active) | 
40 | Nc1nc(N)c2nc(-c3ccccc3)c(N)nc2n1 |  | -26.5% (inactive)
41 | CN/C(=C\[N+](=O)[O-])NCCSCc1ccc(CN(C)C)o1 |  | 17.1% (inactive)
